From PubChem BioAssay AID620 (Sanford-Burnham Center for Chemical Genomics, 2007)
The whole screen tested about 87,000 compounds, of which about 360 (0.41%) were called active. This excerpt belongs to a sample that is enriched for actives. A number with no mark means an inactive call. No stated cut-off is given here; in the data, active means cytotoxicity above about 50%; inactive means the rest.

Assay: HT1080 cell viability loss – fluorescence readout (AID 620);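 further: cells exposed to compound overnight then 4 h with Alamar Blue; 0% = vehicle DMSO and 100% = killing control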
Conditions: at 10 µM, stronger effect = higher value

Compared with `COC(=O)c1ccccc1NC(=O)CN(c1cc(OC)ccc1OC)S(C)(=O)=O`, `COc1ccc(OC)c(NC(=O)CN2C(=O)c3ccccc3S2(=O)=O)c1` is higher in cytotoxicity: -6.6% for the first, -3.4% for the second.

Compared with `COC1(OC)N=C(N)C2(C#N)C(c3cccc(Oc4ccccc4)c3)C12C#N` (stereo unspecified), `CSc1nc2ccccc2n1C(=O)Oc1ccccc1` is higher in cytotoxicity: 0.4% for the first, 13.7% for the second.

Compared with `CC(C)=CCC/C(C)=C/CCC(C)NCCN1CCNCC1` (stereo unspecified), `c1ccc(CNCCN2CCNCC2)nc1` is lower in cytotoxicity: 6.9% for the first, 6.5% for the second.

First: CCOc1ccc2nc(NC(=O)C3CCN(c4cnccn4)CC3)sc2c1
Second: CCOC(=O)N1CCC(NC(=O)c2ccc3c(c2)sc2nc(-c4cccc(OC)c4)cn23)CC1
The cytotoxicity of the first is lower: -5.6% for the first, 11.5% for the second.

Compared with `COC(=O)[C@H](C)NC(=O)Nc1ccc(S(N)(=O)=O)cc1`, `Cc1ccc(NC(=O)c2nnn(CC(=O)Nc3ccccc3)c2N)cc1C` is higher in cytotoxicity: -17.4% for the first, -2.3% for the second.

Going from `CSc1nnc(-c2ccc(S(=O)(=O)N3CCOCC3)cc2)n1CC1CCCO1` (stereo unspecified) to `CCSc1nnc(-c2ccc(S(=O)(=O)N3CCOCC3)cc2)n1CC1CCCO1` (stereo unspecified), the cytotoxicity falls from 0.1% to -1.1%.

Compared with `Cc1ccc(S(=O)(=O)N2CCN(C(=O)CN3CCOCC3)C2c2ccccc2)cc1` (stereo unspecified), `CCCNC(=O)C1CCN(c2ccc(S(=O)(=O)N3CCOCC3)cc2Cl)CC1` is lower in cytotoxicity: 1.5% for the first, -9.5% for the second.

Compared with `CCOC(=O)N1CCN(C(=O)c2ccc3c(c2)sc2nc(-c4ccccc4)cn23)CC1`, `CCOc1ccccc1N1CCN(C(=O)C2c3ccccc3Oc3ccccc32)CC1` is lower in cytotoxicity: 0.3% for the first, -0.5% for the second.

Compared with `COc1cccc(-n2c(SC)nnc2-c2c[nH]c3ccccc23)c1`, `COc1ccc(-n2nnnc2-c2cccc(OC)c2)cc1` is higher in cytotoxicity: 6.9% for the first, 48.1% for the second.

Going from `COC(=O)c1c(C)oc2c1cc(NS(=O)(=O)c1cccs1)c1ccccc12` to `COc1ccc(S(=O)(=O)Nc2cc3c4c(oc3c3ccccc23)CC(C)(C)CC4=O)cc1`, the cytotoxicity falls from 0.6% to -13.5%.

First: CCCc1nc2oc3cc(OC)ccc3c(=O)c2c(=O)n1Cc1ccco1
Second: Cc1occc1-c1nnc(SCC(=O)c2ccc(F)cc2)n1Cc1ccco1
The cytotoxicity of the first is lower: -4.1% for the first, -0.9% for the second.

Going from `CCOC(=O)CSc1nc(-c2cccs2)nc2c1c(=O)n(C)c(=O)n2C` to `CN1C(=O)CC(Sc2ncccc2C(=O)O)C1=O` (stereo unspecified), the cytotoxicity rises from 1.5% to 1.8%.

Going from `O=C(C1CCCN1S(=O)(=O)c1ccc(Cl)c(Cl)c1)N1CCCCC1` (stereo unspecified) to `CC(C)CNC(=O)C1CCN(c2ccc(S(=O)(=O)N3CCOCC3)cc2Cl)CC1`, the cytotoxicity falls from -5% to -20.4%.

Going from `COc1ccc(-n2nnnc2-c2cccnc2)cc1` to `COc1ccc(-c2cc(C(F)(F)F)n3nc(C)cc3n2)cc1`, the cytotoxicity rises from -4.2% to -1.8%.

Compared with `COc1cccc(/C(O)=C2\C(=O)C(=O)N(c3ccccn3)C2c2cccc(OC)c2OC)c1` (stereo unspecified), `O=C(C1c2ccccc2Oc2ccccc21)N1CCN(c2ccc(Cl)cc2)CC1` is lower in cytotoxicity: 21.5% for the first, -1.1% for the second.

Compared with `COC(=O)C(Cc1cnc(Cl)s1)(C(=O)OC)c1ccc([N+](=O)[O-])cc1[N+](=O)[O-]`, `COc1ccc(Cl)cc1NC(=O)/C=C\C(=O)O` is lower in cytotoxicity: -2% for the first, -3.8% for the second.

Compared with `CCC1=C2CC[C@H]3C(=O)N(CC)C(=O)[C@H]3[C@H]2[C@@]2(Cc3ccccc3)C(=O)N(CC3CC3)C(=O)N2C1=O`, `O=S(=O)(c1ccccc1C(F)(F)F)N1CCC(n2cnc3ccccc32)CC1` is lower in cytotoxicity: 2.7% for the first, -0.9% for the second.

Going from `Cc1cc(C(=O)CSc2nnnn2C)c(C)n1-c1ccc2c(c1)OCCO2` to `Cc1cc(C(=O)CSc2nncs2)c(C)n1-c1ccc2c(c1)OCO2`, the cytotoxicity rises from 13.4% to 24.4%.

With `Cc1cc(C)n(-c2nc3ccccc3nc2N2CCOCC2)n1` the cytotoxicity was -0.9%.

For `CC(C)=CCC/C(C)=C/CC(C)(C)CNCCN1CCNCC1`, the cytotoxicity was 56.1% (active).
In the case of `O=S(=O)(c1ccc2c(c1)nc(COc1ccc(Cl)cc1)n2CC1CCCO1)N1CCOCC1` (stereo unspecified), the cytotoxicity is reported as 96.6% (active).
With `COc1ccc2c(c1)sc1nc(-c3ccccc3)cn12` the cytotoxicity was 75.6% (active).
With `COc1ccc(S(=O)(=O)Nc2cc3c(C(C)=O)c(C)oc3c3ccccc23)cc1` the cytotoxicity was 62.6% (active).
For `O=C(NCc1cccs1)C1CCN(c2ccc(S(=O)(=O)N3CCOCC3)cc2Cl)CC1`, the cytotoxicity was 67.8% (active).
For `COc1ccc(-n2nnnc2-c2ccccc2)cc1`, the cytotoxicity was 58.8% (active).
With `Cc1nnc(SCC(=O)c2cc(C)n(-c3ccc4c(c3)OCO4)c2C)s1` the cytotoxicity was 61.4% (active).
For `COc1ccccc1N1CCN(C(=O)C2c3ccccc3Oc3ccccc32)CC1`, the cytotoxicity was 56% (active).
With `Oc1cccc2ccc(Nc3ccccn3)nc12` the cytotoxicity was 60.9% (active).
